Source: the antibiotic and cytotoxicity screens of Wong et al. (2023)
Among all 39,000 compounds or so, about 3,300 (8.5%) were called active. The full list was thinned out, with actives kept by preference.

What follows are compounds tested on HepG2 (assay: cytotoxicity call (relative viability < 0.9)). Conditions: 10 µM.

Row | Compound | cytotoxicity call
1 | C[C@H](CO)N1C[C@H](C)[C@H](CN(C)Cc2ccc(C(=O)Nc3ccccc3N)cc2)Oc2ccc(NC(=O)Nc3ccc(F)cc3)cc2CC1=O | inactive
2 | CO[C@H]1CN(C)C(=O)c2ccc(NS(=O)(=O)c3ccccc3)cc2OC[C@H](C)N(C(=O)NC(C)C)C[C@@H]1C | inactive
3 | C[C@H](O)C#Cc1ccc2c(c1)O[C@@H](CN(C)C(=O)c1ccncc1)[C@H](C)CN([C@H](C)CO)S2(=O)=O | inactive
4 | CO[C@@H]1CN(C)C(=O)c2ccc(NC(=O)Nc3ccccc3F)cc2OC[C@@H](C)N(Cc2ccccc2F)C[C@H]1C | inactive
5 | C[C@@H]1CN([C@@H](C)CO)C(=O)c2ccccc2-c2ccccc2CO[C@@H]1CN(C)C(=O)Nc1cccc(Cl)c1Cl | inactive
6 | C[C@H]1CN([C@@H](C)CO)C(=O)c2cc(C#CC3CCCCC3)cnc2O[C@@H]1CN(C)C(=O)c1ccncc1 | inactive
7 | COC(=O)C1C2CC3c4[nH]c5cc(OC)ccc5c4CCN3CC2CC(OC(=O)c2cc(OC)c(OC)c(OC)c2)C1OC (stereo unspecified) | active
8 | C[C@@H]1CN([C@H](C)CO)C(=O)c2cc(NC(=O)Nc3ccc(C(F)(F)F)cc3)ccc2O[C@@H](C)CCCCO[C@@H]1CN(C)S(=O)(=O)c1ccc(Cl)cc1 | inactive
9 | Cc1ccc(S(=O)(=O)N2C[C@@H](O)COC[C@@H]3O[C@@H](CC(=O)N[C@@H]4CCN(Cc5ccccc5)C4)CC[C@H]32)cc1 | inactive
10 | C[C@H]1CN([C@@H](C)CO)C(=O)c2cccc(NC(=O)C3CC3)c2O[C@H]1CN(C)Cc1ccc(Oc2ccccc2)cc1 | inactive
11 | C[C@@H]1CN([C@H](C)CO)C(=O)c2cc(NC(=O)Nc3ccc(C(F)(F)F)cc3)ccc2O[C@@H]1CN(C)CC1CCCCC1 | active
12 | C[C@H](CO)N1C[C@H](C)[C@H](CN(C)C(=O)c2cccc(F)c2)Oc2cc(C#CC3CC3)ccc2S1(=O)=O | inactive
13 | C[C@H](CO)N1C[C@H](C)[C@@H](CN(C)S(=O)(=O)c2ccc(Cl)cc2)OCCCC[C@H](C)Oc2ccc(NC(=O)Cc3ccccc3)cc2C1=O | active
14 | O=C(CC1CC1)NCc1cnc2n1CCNCC2 | inactive
15 | CC(C)NC(=O)Nc1ccc2c(c1)CC(=O)N([C@H](C)CO)C[C@H](C)[C@H](CN(C)S(=O)(=O)c1ccccc1)O2 | inactive
16 | COc1ccc(NC(=O)Nc2ccc3c(c2)C(=O)N([C@@H](C)CO)C[C@@H](C)[C@@H](CN(C)S(=O)(=O)c2ccc(OC)cc2)OCCCC[C@@H](C)O3)cc1 | inactive
17 | CC(C)NC(=O)Nc1ccc2c(c1)CC(=O)N([C@H](C)CO)C[C@H](C)[C@H](CN(C)Cc1ccc(C(=O)O)cc1)O2 | inactive
18 | C[C@H](CO)N1C[C@H](C)[C@@H](CN(C)C(=O)Nc2cccc3ccccc23)Oc2c(NS(=O)(=O)c3ccc(F)cc3)cccc2C1=O | inactive
19 | C[C@H](CO)N1C[C@H](C)[C@H](CN(C)Cc2ccc(Cl)c(Cl)c2)Oc2ccc(NC(=O)Nc3cccc4ccccc34)cc2C1=O | active
20 | CC(C)NC(=O)N(C)C[C@@H]1Oc2ccc(NC(=O)CCC(F)(F)F)cc2CC(=O)N([C@@H](C)CO)C[C@H]1C | inactive
21 | O=C(C[C@@H]1CC[C@@H]2[C@H](COC[C@H](O)CN2S(=O)(=O)c2cccc(Cl)c2)O1)NCc1ccc2c(c1)OCO2 | inactive
22 | C[C@H]1CN([C@@H](C)CO)S(=O)(=O)c2ccc(C#Cc3ccncc3)cc2O[C@@H]1CN(C)C(=O)c1ccncc1 | active

Row | Compound | cytotoxicity call
23 | C[C@H](O)C#Cc1ccc2c(c1)O[C@H](CN(C)C(=O)c1ccncc1)[C@@H](C)CN([C@@H](C)CO)S2(=O)=O | inactive
24 | C[C@@H]1CCCCO[C@@H](CN(C)Cc2ccccc2)[C@@H](C)CN([C@H](C)CO)C(=O)c2cc(NC(=O)c3ccccc3)ccc2O1 | inactive
25 | C[C@@H]1CN([C@@H](C)CO)C(=O)c2cccc(NC(=O)Nc3cccc4ccccc34)c2O[C@H]1CN(C)S(=O)(=O)c1ccc(F)cc1 | inactive
26 | C=CC(=O)N1C[C@@H]2CC[C@H](O)[C@@H]2C1 | inactive
27 | O=C(C[C@H]1CC[C@H](NS(=O)(=O)c2ccccc2)[C@@H](CO)O1)NCc1ccncn1 | inactive
28 | CCN(CC)CCNc1ccc(COc2ccccc2/C=C(C)/C=C/C(=O)NO)c2sc3ccccc3c(=O)c12 | inactive
29 | Cc1noc(C)c1NC(=O)Nc1cccc2c1O[C@@H](CN(C)Cc1ccc(C(F)(F)F)cc1)[C@@H](C)CN([C@H](C)CO)C2=O | inactive
30 | Cn1cnc(S(=O)(=O)N[C@@H]2CC[C@H](CC(=O)Nc3ccccc3)O[C@H]2CO)c1 | inactive
31 | C[C@H]1CCCCO[C@@H](CN(C)C(=O)Nc2ccc(C(F)(F)F)cc2)[C@@H](C)CN([C@@H](C)CO)C(=O)c2cc(N(C)C)ccc2O1 | inactive
32 | O=C(C[C@@H]1C[C@H]2c3cc(NC(=O)Nc4ccc(C(F)(F)F)cc4)ccc3O[C@H]2[C@H](CO)O1)NCCc1ccccc1 | inactive
33 | COc1ccc(NC(=O)Nc2ccc3c(c2)CC(=O)N([C@H](C)CO)C[C@@H](C)[C@@H](CN(C)Cc2ccc(Cl)c(Cl)c2)O3)cc1 | inactive
34 | COC(=O)C[C@@H]1CC[C@H]2[C@@H](COC[C@@H](O)CN2S(=O)(=O)c2ccccc2C)O1 | inactive
35 | Cc1noc(C)c1S(=O)(=O)Nc1ccc2c(c1)C(=O)N([C@H](C)CO)C[C@@H](C)[C@@H](CN(C)C(=O)Nc1ccc(F)cc1)OCCCC[C@@H](C)O2 | inactive
36 | COc1ccc(CN(C)C[C@@H]2OCCCC[C@H](C)Oc3ccc(NC(=O)Nc4c(C)noc4C)cc3C(=O)N([C@@H](C)CO)C[C@H]2C)cc1 | inactive
37 | Nc1nc(Cl)nc(Cl)n1 | inactive
38 | C[C@H]1CN([C@@H](C)CO)S(=O)(=O)c2ccc(C#Cc3ccncc3)cc2O[C@H]1CN(C)S(=O)(=O)c1ccccc1 | active
39 | O=C(C[C@@H]1C[C@@H]2c3cc(NS(=O)(=O)c4ccc(F)cc4)ccc3O[C@@H]2[C@H](CO)O1)NCC(F)(F)F | inactive
40 | c1ccc(-c2nn(-c3ccccc3)c3c2cnc2ccccc23)cc1 | active
41 | NCCNc1cccc2ccccc12 | inactive
42 | COc1ccc(NC(=O)N(C)C[C@H]2OCCCC[C@H](C)Oc3ccc(NC(=O)c4ccccc4)cc3C(=O)N([C@H](C)CO)C[C@@H]2C)cc1 | inactive
43 | Cc1ccc(S(=O)(=O)N(C)C[C@H]2OCCCC[C@@H](C)Oc3ccc(NC(=O)Nc4ccc(C(F)(F)F)cc4)cc3C(=O)N([C@@H](C)CO)C[C@H]2C)cc1 | inactive
44 | C[C@@H]1CCCCO[C@H](CN(C)S(=O)(=O)c2ccc(Cl)cc2)[C@@H](C)CN([C@@H](C)CO)C(=O)c2cc(NC(=O)CCC(F)(F)F)ccc2O1 | inactive

Row | Compound | cytotoxicity call
45 | C[C@@H]1CCCCO[C@@H](CN(C)S(=O)(=O)c2cccs2)[C@H](C)CN([C@H](C)CO)C(=O)c2cc(NC(=O)c3ccccc3)ccc2O1 | active
46 | COc1ccccc1C#Cc1ccc2c(c1)O[C@H](CN(C)Cc1cccnc1)[C@H](C)CN([C@@H](C)CO)S2(=O)=O | inactive
47 | COc1ccccc1NC(=O)N(C)C[C@@H]1Oc2ncc(C#CCN(C)C)cc2C(=O)N([C@@H](C)CO)C[C@@H]1C | inactive
48 | Cc1noc(C)c1NC(=O)Nc1ccc2c(c1)C(=O)N([C@H](C)CO)C[C@H](C)[C@@H](CN(C)C(=O)Nc1ccccc1)OCCCC[C@H](C)O2 | inactive
49 | CC(C)NC(=O)N(C)C[C@@H]1Oc2cc(C#Cc3cccc(F)c3)ccc2S(=O)(=O)N([C@H](C)CO)C[C@H]1C | inactive
50 | C[C@@H]1CN([C@@H](C)CO)C(=O)c2cc(NS(=O)(=O)c3ccc(Cl)cc3)ccc2O[C@@H](C)CCCCO[C@@H]1CN(C)C(=O)Cc1ccccc1 | inactive
51 | C[C@H](CO)N1C[C@H](C)[C@H](CN(C)C(=O)Nc2ccc(C(F)(F)F)cc2)OCCCC[C@H](C)Oc2ccc(NS(=O)(=O)c3cccs3)cc2C1=O | active
52 | Cn1c(C(=O)N2CCCO[C@@H](Cn3cccn3)C2)cc(=O)n(C)c1=O | inactive
53 | CN(CC(=O)NC1CCCC1)S(=O)(=O)c1ccc2c(c1)c(=O)n(C)c(=O)n2C | inactive
54 | C[C@@H]1CN([C@H](C)CO)C(=O)Cc2cc(NC(=O)C3CC3)ccc2O[C@@H]1CN(C)S(=O)(=O)c1ccc(Cl)cc1 | inactive
55 | O=C(C[C@H]1CC[C@@H]2[C@H](COC[C@@H](O)CN2C(=O)C2CC2)O1)NCc1ccncc1 | inactive
56 | NS(=O)(=O)OC[C@H]1C[C@@H](Nc2ccnc3cc(-c4cccc(SC(F)(F)F)c4)nn23)[C@H](O)[C@@H]1O | active
57 | C[C@@H]1CN([C@@H](C)CO)C(=O)c2cc(NC(=O)CCC(F)(F)F)ccc2O[C@@H](C)CCCCO[C@H]1CN(C)Cc1ccncc1 | inactive
58 | C[C@H](CO)N1C[C@H](C)[C@@H](CN(C)C(=O)Cc2ccccc2)OCCCC[C@H](C)Oc2ccc(NC(=O)Nc3ccc(F)cc3)cc2C1=O | inactive
59 | Cc1ccc(S(=O)(=O)Nc2ccc3c(c2)C(=O)N([C@H](C)CO)C[C@@H](C)[C@H](CN(C)Cc2ccc(C(F)(F)F)cc2)OCCCC[C@@H](C)O3)cc1 | active
60 | CC(C)(C)S(=O)N1Cc2cc(C(=O)NCc3ccc4c(c3)OCO4)nc(-c3cccc(-c4cccc(F)c4)c3)c2[C@@H]1CCO (stereo partly specified) | active
61 | COc1ccc(CN(C)C[C@H]2OCCCC[C@H](C)Oc3ccc(NC(=O)Nc4ccc(C(F)(F)F)cc4)cc3C(=O)N([C@H](C)CO)C[C@@H]2C)cc1 | active
62 | C[C@H](CO)N1C[C@H](C)[C@H](CN(C)C(=O)Nc2ccc(C(F)(F)F)cc2)Oc2ccc(NC(=O)NC3CCCCC3)cc2C1=O | active
63 | CC(C)NC(=O)N(C)C[C@@H]1Oc2ccc(NC(=O)Cc3ccccc3)cc2CC(=O)N([C@@H](C)CO)C[C@@H]1C | inactive
64 | C[C@@H]1CN([C@H](C)CO)C(=O)c2cc(NC(=O)Nc3ccc(C(F)(F)F)cc3)ccc2O[C@@H](C)CCCCO[C@@H]1CN(C)C(=O)NC1CCCCC1 | inactive
65 | C[C@@H]1CN([C@@H](C)CO)C(=O)c2cc(NC(=O)Nc3ccccc3)ccc2O[C@H]1CN(C)S(=O)(=O)c1cn(C)cn1 | inactive
66 | C[C@H]1CCCCO[C@@H](CN(C)CC2CCCCC2)[C@@H](C)CN([C@@H](C)CO)C(=O)c2cc(NC(=O)C3CCCCC3)ccc2O1 | inactive
